Values joined by “and” are separate entries in the source; they are usually repeats but may differ in a detail not shown here. Equal entries are not always repeated. Records with an inconclusive call do not appear. A call without a number means that no potency is given here. Some compounds were tested as several samples or in several runs, with calls that do not always agree. Active and inactive are the calls of the source. Unless noted, calls come from the whole dose curve; as a rule, active = well fitted curve in the direction sought with a large enough effect in the repeat runs; inconclusive = weak or mixed curves; inactive = no such curve, though single readings can be large; an effect the other way counts as inactive or inconclusive.
Columns and labels:
[1] = target: Estrogen receptor (Homo sapiens) (UniProt P03372); assay: qHTS assay to identify small molecule antagonists of the estrogen receptor alpha (ER-alpha) signaling pathway using the BG1 cell line in the presence of 0.1 nM 17-beta-estradiol (AID 1259244); note: nearly all actives have a fitted effect of over 50% in size; note: potency is the fitted concentration of half-maximal effect
Estrogen receptor (Homo sapiens), sequence (P03372 whole entry, looked up): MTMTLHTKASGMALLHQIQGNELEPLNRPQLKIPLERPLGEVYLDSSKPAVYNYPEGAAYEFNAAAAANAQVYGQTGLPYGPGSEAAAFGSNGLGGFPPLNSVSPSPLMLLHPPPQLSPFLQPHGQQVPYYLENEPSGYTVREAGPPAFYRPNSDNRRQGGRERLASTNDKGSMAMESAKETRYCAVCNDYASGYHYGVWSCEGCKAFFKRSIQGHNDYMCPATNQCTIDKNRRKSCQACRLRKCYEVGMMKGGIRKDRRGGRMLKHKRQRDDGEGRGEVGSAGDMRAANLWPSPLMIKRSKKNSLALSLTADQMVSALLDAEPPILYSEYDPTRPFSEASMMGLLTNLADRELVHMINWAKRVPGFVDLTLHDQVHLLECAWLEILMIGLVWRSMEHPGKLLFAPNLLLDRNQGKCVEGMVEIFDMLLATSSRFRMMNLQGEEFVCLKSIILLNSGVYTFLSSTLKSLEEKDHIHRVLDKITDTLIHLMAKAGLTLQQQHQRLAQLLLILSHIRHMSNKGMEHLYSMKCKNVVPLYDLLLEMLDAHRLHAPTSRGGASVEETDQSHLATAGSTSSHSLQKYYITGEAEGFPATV
Summary of the method: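 After 5 days in hormone-depleted medium (charcoal-stripped serum, no phenol red), VM7Luc4E2 cells were seeded, incubated 24 h, then co-treated with compound and 0.1 nM (final) estradiol for 22 h before luminescence detection.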

[2] = qHTS assay to identify small molecule HDAC inhibitors (AID 1259364); note: nearly all actives have a fitted effect of over 45% in size; note: potency is the fitted concentration of half-maximal effect
Summary of the method: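 Homogeneous cell-based luminescent assay of endogenous class I/II HDAC activity; HCT-116 cells, 2 h compound exposure, 30 min HDAC-Glo development at RT.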

[3] = qHTS assay to identify small molecule HDAC inhibitors - cell viability counter screen (AID 1259365); note: series mostly up to about 92 µM; nearly all actives have a fitted effect of over 50% in size
Summary of the method: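 HCT-116 wild-type, overnight attachment; 2hr drug exposure, 37C; CellTiter-Glo luminescent ATP readout after 30min RT.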

[4] = qHTS assay to identify small molecule antagonists of the sonic hedgehog signaling (Shh) pathway - cell viability counter screen (AID 1259367); note: nearly all actives have a fitted effect of over 55% in size; note: potency is the fitted concentration of half-maximal effect
Summary of the method: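 Seed 3T3 Gli1-Luc cells at 2,000 per well; incubate 4 hr; add compound in DMSO, then conditioned medium; incubate at 37C with 5% CO2; add CellTiter-Fluor after 23 hr; read fluorescence 1 hr later.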

[5] = qHTS assay to identify small molecule agonists of the sonic hedgehog signaling (Shh) pathway (AID 1259368; calls by dose curve;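 note: NIH/3T3-derived 3T3Gli1-Luc cells carrying a stable Gli1-driven firefly luciferase reporter; series mostly up to about 92 µM; nearly all actives have a fitted effect of over 15% in size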)
Summary of the method: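 Steps: seed 3T3 Gli1-Luc cells, incubate 4 hr at 37 C, pin-transfer compounds in DMSO alongside a positive control, incubate 24 hr, add luciferase detection reagent, wait 30 min at room temperature, read luminescence.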

[6] = qHTS assay to identify small molecule antagonists of the sonic hedgehog signaling (Shh) pathway (AID 1259369; calls by dose curve; note: nearly all actives have a fitted effect of over 45% in size; note: potency is the fitted concentration of half-maximal effect)
Summary of the method: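 Inhibition of Shh signalling is measured as reduced Gli1-response-element firefly luciferase output in an NIH/3T3-derived stable reporter clone stimulated with conditioned medium for 24hr.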

[7] = qHTS assay to identify small molecule phospholipidosis (PLD) inducers (AID 1259344; active = well fitted curve in the direction sought with a large enough effect; an effect the other way counts as inactive or inconclusive)
Summary of the method: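 Quantitative HTS in HepG2: compound plus LipidTOX Red dye for 24 h, paraformaldehyde fixation with Hoechst 33342, widefield high-content imaging; amiodarone as positive and DMSO as negative control.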

[8] = qHTS assay to identify small molecule agonists of the sonic hedgehog signaling (Shh) pathway - cell viability counter screen (AID 1259366); note: nearly all actives have a fitted effect of over 50% in size; note: potency is the fitted concentration of half-maximal effect
Summary of the method: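 Compounds in DMSO were pin-transferred onto 3T3 Gli1-Luc cells that had settled 4hr; plates then stood 24hr at 37C and 5% CO2. One hour before the end, CellTiter-Fluor was added and fluorescence recorded.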

[9] = target: Androgen receptor (Homo sapiens) (UniProt P10275); assay: qHTS assay to identify small molecule antagonists of the androgen receptor (AR) signaling pathway using the MDA cell line in the presence of 0.5 nM R1881 (AID 1259243); note: nearly all actives have a fitted effect of over 50% in size; note: potency is the fitted concentration of half-maximal effect
Androgen receptor (Homo sapiens), sequence (P10275 whole entry, looked up): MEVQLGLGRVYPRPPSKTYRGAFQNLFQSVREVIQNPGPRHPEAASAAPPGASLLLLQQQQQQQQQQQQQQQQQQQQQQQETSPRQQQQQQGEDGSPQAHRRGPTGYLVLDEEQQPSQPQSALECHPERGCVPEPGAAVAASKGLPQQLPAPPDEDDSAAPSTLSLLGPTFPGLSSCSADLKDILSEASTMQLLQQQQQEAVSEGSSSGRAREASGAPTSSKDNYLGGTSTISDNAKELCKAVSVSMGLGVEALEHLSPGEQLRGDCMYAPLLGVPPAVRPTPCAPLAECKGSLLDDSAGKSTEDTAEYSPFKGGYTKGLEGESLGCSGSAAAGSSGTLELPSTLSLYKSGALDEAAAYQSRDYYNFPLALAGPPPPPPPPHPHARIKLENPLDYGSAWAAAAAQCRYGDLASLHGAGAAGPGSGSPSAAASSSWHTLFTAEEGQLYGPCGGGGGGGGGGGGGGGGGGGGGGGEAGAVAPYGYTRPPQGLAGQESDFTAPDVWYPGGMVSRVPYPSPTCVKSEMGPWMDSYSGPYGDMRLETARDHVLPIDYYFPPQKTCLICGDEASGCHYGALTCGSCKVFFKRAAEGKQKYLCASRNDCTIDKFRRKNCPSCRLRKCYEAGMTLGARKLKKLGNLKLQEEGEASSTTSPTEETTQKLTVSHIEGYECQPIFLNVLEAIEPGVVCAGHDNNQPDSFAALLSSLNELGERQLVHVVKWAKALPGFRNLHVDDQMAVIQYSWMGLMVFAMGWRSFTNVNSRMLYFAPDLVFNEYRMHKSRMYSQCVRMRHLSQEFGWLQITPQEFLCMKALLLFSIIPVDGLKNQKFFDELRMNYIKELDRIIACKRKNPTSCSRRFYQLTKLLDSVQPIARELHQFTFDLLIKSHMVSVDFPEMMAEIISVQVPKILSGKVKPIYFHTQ
Summary of the method: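 Steps: seed MDA-kb2 cells, incubate 5 hr at 37C; pin-transfer compounds in DMSO; add R1881 to 0.5 nM final; incubate 16 hr; add ONE-Glo, wait 30 min at room temperature; read luminescence.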

[10] = qHTS assay to identify small molecule antagonists of the androgen receptor (AR) signaling pathway using the MDA cell line in the presence of 0.5 nM R1881 - cell viability counter screen (AID 1259242); note: nearly all actives have a fitted effect of over 45% in size
Summary of the method: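 Cytotoxicity toward MDA-kb2 cells is measured by CellTiter-Fluor live-cell protease fluorescence after 16 hr compound exposure at 37C in the presence of 0.5 nM R1881 stimulator.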

SMILES: CC(C)(C)C(O)/C(=C\c1ccc(Cl)cc1Cl)n1cncn1 (stereo unspecified)
- Potency [1]: 74 µM (active)
- Potency [2]: inactive
- Potency [3]: inactive
- Potency [4]: 65.9 µM (active)
- Potency [5]: inactive
- Potency [6]: 7.4 µM (active)

SMILES: CS(=O)(=O)c1ccc(C(=O)C2C(=O)CCCC2=O)c([N+](=O)[O-])c1
- Potency [1]: inactive
- Potency [7]: inactive
- Potency [2]: inactive
- Potency [3]: inactive
- Potency [8]: inactive
- Potency [5]: inactive

SMILES: CCSC(C)CC1CC(=O)C(/C(CC)=N/OC/C=C/Cl)=C(O)C1 (stereo unspecified)
- Potency [9]: inactive
- Potency [1]: inactive
- Potency [2]: inactive
- Potency [3]: inactive
- Potency [8]: inactive
- Potency [4]: inactive
- Potency [5]: inactive

SMILES: BrCBr
- Potency [1]: inactive
- Potency [2]: inactive
- Potency [3]: inactive
- Potency [8]: inactive
- Potency [4]: inactive
- Potency [5]: inactive
- Potency [6]: inactive

SMILES: C=CC(=O)OCCCCOC(=O)C=C
- Potency [1]: inactive
- Potency [2]: inactive
- Potency [8]: 61.1 µM (active)
- Potency [5]: inactive

SMILES: C[C@]12CC[C@H]3[C@@H](CCC4=CC(=O)CC[C@@]43C)[C@@H]1CC[C@@H]2O
- Potency [1]: inactive
- Potency [2]: inactive
- Potency [3]: inactive
- Potency [8]: inactive
- Potency [4]: inactive
- Potency [5]: inactive

SMILES: Oc1c(Cl)c(Cl)cc(Cl)c1Cl
- Potency [9]: 66.7 µM (active)
- Potency [3]: inactive
- Potency [8]: inactive
- Potency [5]: inactive

SMILES: O=C(O)c1cc[c]([Hg][Cl])cc1
- Potency [1]: inactive
- Potency [2]: 30.6 µM (active)
- Potency [3]: inactive
- Potency [8]: 27.3 µM (active)
- Potency [4]: 43.3 µM (active)
- Potency [5]: inactive
- Potency [6]: 1.72 µM (active)

SMILES: N#CCc1ccc(Cl)cc1
- Potency [1]: inactive
- Potency [2]: inactive
- Potency [3]: inactive
- Potency [8]: inactive
- Potency [4]: inactive
- Potency [6]: inactive

SMILES: N#Cc1ccc(O)cc1
- Potency [9]: inactive
- Potency [3]: inactive
- Potency [8]: inactive
- Potency [4]: inactive
- Potency [5]: inactive
- Potency [6]: inactive

SMILES: Clc1ccc(-c2ccc(Cl)c(Cl)c2Cl)c(Cl)c1Cl
- Potency [10]: inactive
- Potency [3]: inactive
- Potency [8]: inactive
- Potency [5]: inactive
- Potency [6]: inactive

SMILES: N#Cc1c(-c2ccc(Cl)cc2)[nH]c(C(F)(F)F)c1Br
- Potency [9]: 0.433 µM (active)
- Potency [1]: 0.611 µM (active)
- Potency [2]: inactive
- Potency [3]: inactive
- Potency [4]: 27.3 µM (active)
- Potency [5]: inactive
- Potency [6]: 0.77 µM (active)

SMILES: ClC1=C(Cl)[C@]2(Cl)[C@@H]3[C@@H](Cl)[C@H](Cl)C[C@@H]3[C@@]1(Cl)C2(Cl)Cl
- Potency [9]: inactive
- Potency [1]: inactive
- Potency [3]: inactive
- Potency [8]: inactive
- Potency [5]: inactive
- Potency [6]: inactive

SMILES: COc1cccc2c1C(=O)c1c(O)c3c(c(O)c1C2=O)C[C@@](O)(C(=O)CO)CC3OC1CC(N2CCOC(OC)C2)C(O)C(C)O1 (stereo partly specified)
- Potency [9]: 0.119 µM (active)
- Potency [1]: 0.15 µM (active)
- Potency [3]: inactive
- Potency [8]: 0.237 µM (active)
- Potency [5]: inactive

SMILES: ClC1=C(Cl)[C@]2(Cl)[C@@H]3[C@@H]4C[C@@H]([C@H]5O[C@@H]45)[C@@H]3[C@@]1(Cl)C2(Cl)Cl
- Potency [1]: 68.6 µM (active)
- Potency [7]: inactive
- Potency [2]: inactive
- Potency [3]: inactive
- Potency [5]: inactive

SMILES: CC(C)[C@H](C(=O)OC(C#N)c1cccc(Oc2ccccc2)c1)c1ccc(OC(F)F)cc1 (stereo partly specified)
- Potency [10]: inactive
- Potency [3]: inactive
- Potency [8]: inactive
- Potency [5]: inactive
- Potency [6]: inactive

SMILES: CC(C)(c1ccc(O)c(-c2ccccc2)c1)c1ccc(O)c(-c2ccccc2)c1
- Potency [9]: 30.6 µM (active)
- Potency [1]: 48.6 µM (active)
- Potency [2]: inactive
- Potency [8]: 15.4 µM (active)
- Potency [5]: inactive
- Potency [6]: 12.2 µM (active)

SMILES: Oc1cc(Cl)c(Cl)c(Cl)c1
- Potency [9]: 46.1 µM (active)
- Potency [1]: 41 µM (active)
- Potency [3]: inactive
- Potency [8]: inactive
- Potency [5]: inactive
- Potency [6]: 13 µM (active)

SMILES: N#Cc1ccccc1N
- Potency [9]: inactive
- Potency [2]: inactive
- Potency [3]: inactive
- Potency [8]: inactive
- Potency [4]: inactive
- Potency [5]: inactive

SMILES: O=C(CCCN1CCC2(CC1)C(=O)NCN2c1ccccc1)c1ccc(F)cc1
- Potency [1]: 8.41 µM (active)
- Potency [2]: inactive
- Potency [8]: inactive
- Potency [4]: inactive
- Potency [5]: inactive
- Potency [6]: 2.11 µM (active)

SMILES: O=C1c2ccccc2C(=O)C1C(=O)C(c1ccccc1)c1ccc(Cl)cc1 (stereo unspecified)
- Potency [9]: 21.7 µM (active)
- Potency [2]: inactive
- Potency [8]: inactive
- Potency [4]: inactive
- Potency [5]: inactive
- Potency [6]: 54.5 µM (active)

SMILES: Cc1cc(N=Nc2ccccc2C)ccc1N
- Potency [9]: 54.5 µM (active) and 48.6 µM (active)
- Potency [3]: inactive
- Potency [8]: 27.3 µM (active) and 30.6 µM (active)
- Potency [4]: 27.3 µM (active) and 30.6 µM (active)
- Potency [5]: inactive
- Potency [6]: 19.3 µM (active) and inactive

SMILES: CC(C)C1CCC(Cc2ccc(Cl)cc2)C1(O)Cn1cncn1 (stereo unspecified)
- Potency [1]: 48.1 µM (active)
- Potency [2]: inactive
- Potency [3]: inactive
- Potency [8]: 48.1 µM (active)
- Potency [5]: inactive
- Potency [6]: 17.1 µM (active)

SMILES: Cn1[nH]nnc1=S
- Potency [1]: inactive
- Potency [2]: inactive
- Potency [3]: inactive
- Potency [8]: inactive
- Potency [4]: inactive
- Potency [5]: inactive

SMILES: O=C(Cl)c1ccc(Cl)cc1
- Potency [9]: inactive
- Potency [1]: inactive
- Potency [2]: inactive
- Potency [3]: inactive
- Potency [8]: inactive
- Potency [5]: inactive
- Potency [6]: inactive

SMILES: COc1cccc(C(=O)CCN[C@@H](C)[C@H](O)c2ccccc2)c1
- Potency [9]: 29.8 µM (active)
- Potency [2]: inactive
- Potency [3]: inactive
- Potency [5]: inactive
- Potency [6]: 23.7 µM (active)

SMILES: CNC(C)Cc1ccc2c(c1)OCO2 (stereo unspecified)
- Potency [9]: inactive
- Potency [7]: inactive
- Potency [2]: inactive
- Potency [3]: inactive

SMILES: Cc1cc(C(C)(C)c2cc(C)c(O)c(C)c2)cc(C)c1O
- Potency [10]: inactive
- Potency [3]: inactive
- Potency [4]: inactive
- Potency [5]: inactive
- Potency [6]: inactive

From PubChem BioAssay (Tox21)
